# About 13,000 (27%) of roughly 48,000 compounds showed an effect of 50% or more. The list shows a part of the results.
# System: Wolbachia pipientis
# Assay: Anti-Wolbachia Cell-Based Screen
# Format: functional
# Set-up: scale not given: in the data most compounds retested in dose-response had high values
# Settings: 5 µM
row,SMILES,Percent Effect [%]
1,CC(C)Oc1cccc(C(=O)C2CCCN(S(=O)(=O)C(C)C)C2)c1 (configuration not stated),1.86
2,O=c1oc(-c2cccs2)nn1CC(O)c1ccccc1 (configuration not stated),2.258
3,Cc1ccc(C)c(NC(=O)C(C)N2CCCN(c3nccs3)CC2)c1 (configuration not stated),18.26
4,CCc1nc(C2CCCN2CC(=O)Nc2sc(C)c(C)c2C)no1 (configuration not stated),-4.711
5,CNC(=O)CCNC(=O)c1cccc(Cn2nc(C)cc2C)c1,-10.69
6,O=c1c(CN2CCCCCC2)coc(O)c1CN1CCOCC1,99.75
7,O=C(C1CC1)N1CCC(O)(CN2CCN(c3ccccc3)CC2)C1 (configuration not stated),101.1
8,CNC(=O)[C@@H]1C[C@H](N)CN1Cc1cc2cc(C)cc(C)c2[nH]c1=O,27.32
9,Cn1c(CCNc2nccnc2C#N)nc2ccc(F)cc21,-0.9847
10,Cc1cc(C)n(CCNCc2cc(-c3ccc(F)cc3)c[nH]c2=O)n1,135.5
11,COc1cnc(N2C[C@H](CO)C[C@H](CN3CCOCC3)C2)nc1,-6.58
12,CCc1cnc(CNC(=O)N2CCCC(C(=O)NC)C2)s1 (configuration not stated),-0.4435
13,COCCn1cnnc1Cn1ccnc1-c1ccoc1,3.29
14,CN(C)c1ncc(NC(=O)N2CCC(CN3CCCC3)C2)cn1 (configuration not stated),8.781
15,CN(Cc1ncc[nH]1)S(=O)(=O)c1cccc(C(=O)N2CCOCC2)c1,-7.295
16,O=C(O)C(F)(F)F.O=C(O)C(F)(F)F.O=C(O)C(F)(F)F.c1ccc(CN2CCc3c(COCC4CC4)cncc3C2)nc1,97.89
17,O=C(NCc1nnc2n1CCCCC2)N1CCC2(CCCCC2)C1,-0.2574
18,CCOc1ccc(-n2ccc3nc(N4CCCC4)ncc3c2=O)cc1,-8.321
19,CC(O)C(=O)N1CCC(c2[nH]ncc2-c2ccccc2)CC1 (configuration not stated),105.3
20,CC(C)Sc1ccc(C(C)NC(=O)CNS(C)(=O)=O)cc1 (configuration not stated),-8.082
21,CC(C)(C)n1ncc2c1NC(=O)CC2c1ccccc1 (configuration not stated),1.075
22,CN(C)CCN(Cc1ccccc1)C(=O)C1=NNC(=O)CC1,-7.83
23,O=C(CC1CC1)N1CCC2(CC(=O)N(c3cccc(F)c3)C2)C1 (configuration not stated),-13.04
24,CC(C)CN1C[C@@H]2OCC(=O)N(Cc3nccn3C)[C@@H]2C1,0.1712
25,OCCNc1nccc(-c2c[nH]nc2-c2ccco2)n1,131.5
26,CCOC(=O)C1CCCN(c2nccc(-n3nc(C)cc3C)n2)C1 (configuration not stated),112.5

row,SMILES,Percent Effect [%]
1,CN1C(=O)C2(CCN(C(=O)c3ccccc3)CC2)c2cc(F)ccc21.Cl,-1.303
2,Clc1ccc2nncc(N3CCCCC3)c2c1,-7.543
3,CC(C)C(C#N)N1CCN(C(=O)c2cc(-c3ccccn3)no2)CC1 (configuration not stated),-9.203
4,COC(=O)[C@H]1C[C@@H](O)CCN1S(=O)(=O)c1c(C)cc(OC)c(C)c1C,-13.15
5,Cc1ccc(S(=O)(=O)N2CCN(CCCO)CC2)s1,107
6,Cc1ccccc1N1CCCN(C(=O)CN2C(=O)OC[C@@H]2C(C)C)CC1,17.78
7,c1ccc2c(c1)CCN(c1ncnc3sc4c(c13)CCNC4)C2,-22.34
8,c1cc2nccc(CC3CCCN(Cc4ncc[nH]4)CC3)c2cn1 (configuration not stated),3.513
9,c1nc2c(c(NC3COC4(CCCC4)C3)n1)CCNCC2 (configuration not stated),100.1
10,c1ccc2c(N3CCCCC3)cnnc2c1,-32.94
11,O=C(CCC1CCCO1)NCc1ccc(Br)cc1F (configuration not stated),24.29
12,O=C1CCN(C(=O)C2(c3ccc(Br)cc3)CC2)CCN1,3.303
13,CCS(=O)(=O)N1CCc2onc(CNc3ncccn3)c2C1,3.304
14,Cc1ccc(C(=O)N2C[C@@H]3CN(S(C)(=O)=O)CCO[C@@H]3C2)s1,-10.28
15,CCS(=O)(=O)N1CCC2(CN(C(=O)c3cscn3)C2)C1,7.529
16,CC(=O)N1CCN([C@@H]2CC[C@@H](NC(=O)c3cncc(C)c3)[C@H]2O)CC1,-9.247
17,CCCNC(=O)N1CCc2ccc(S(=O)(=O)N3CCCC3)cc2C1,-4.985
18,CC(C)c1ncc(CN2CCCC(CO)C2)cn1 (configuration not stated),-2.469
19,O=C(O)C(F)(F)F.c1cncc(C2CC3(CCN(c4cnccn4)CC3)c3ccccc32)c1 (configuration not stated),23.08
20,Cc1nc2n(n1)CC(NCc1cc(Cl)c3c(c1)OCCCO3)CC2 (configuration not stated),2.469
21,O=C(O)C(F)(F)F.O=C(O)C(F)(F)F.O=C(c1ccco1)N1CC[C@@H](N2CCOCC2)[C@@H]1Cc1ccncc1,0.4302
22,COc1ccc(C(=O)N2CCC(Nc3cccnn3)CC2)c(OC)c1,-3.344
23,Cc1cnc(C2CCCN(C(=O)c3c[nH]c(=O)[nH]c3=O)C2)s1 (configuration not stated),107.7
24,CCOCC1CN(c2ccc(C)nn2)Cc2cnn(CC)c21.O=C(O)C(F)(F)F.O=C(O)C(F)(F)F (configuration not stated),109.7
25,CN1CCCC2(CCN(c3cc(C(F)(F)F)nc(N(C)C)n3)C2)C1=O (configuration not stated),7.307
26,Cl.O=C(Nc1ccccn1)c1cncc(C2CCNCC2)n1,82.75
